NPR1 activator: GC-A (human) enzyme activation | P16066 | HEK293 GC-A cells, cGMP TR-FRET, EC30 ANP; 0% at EC30 ANP, 100% saturating ANP | activation, % at 10 µM | hit rate 0.14% among 370,000; in the data active = activation above about 40%
NPR2 activator: GC-B (human) receptor activation | P20594 | HEK293-GC-B cells, CNP EC30, cGMP TR-FRET; 0% at EC30 CNP, 100% saturating CNP | activation, % at 10 µM | hit rate 0.11% among 370,000;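 active = activation at 10 µM reaching about 35% in either raw or pattern-adjusted values, limit read from the data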
ADAM10 inh: inhibitors of human ADAM10; O14672; recombinant ADAM10, EDANS/DABCYL FRET peptide cleavage, 3 h; inhibition, % at 7 µM; hit rate 0.62% among 370,000; AID 720582;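 active = inhibition above a per-campaign cutoff equal to the mean of compounds falling between control-based bounds plus 3 SD, cut at about 20% in these data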;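 also: 0% = DMSO wells while the 100% control is not disclosed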
Target sequence (O14672 214-748 limits assumed): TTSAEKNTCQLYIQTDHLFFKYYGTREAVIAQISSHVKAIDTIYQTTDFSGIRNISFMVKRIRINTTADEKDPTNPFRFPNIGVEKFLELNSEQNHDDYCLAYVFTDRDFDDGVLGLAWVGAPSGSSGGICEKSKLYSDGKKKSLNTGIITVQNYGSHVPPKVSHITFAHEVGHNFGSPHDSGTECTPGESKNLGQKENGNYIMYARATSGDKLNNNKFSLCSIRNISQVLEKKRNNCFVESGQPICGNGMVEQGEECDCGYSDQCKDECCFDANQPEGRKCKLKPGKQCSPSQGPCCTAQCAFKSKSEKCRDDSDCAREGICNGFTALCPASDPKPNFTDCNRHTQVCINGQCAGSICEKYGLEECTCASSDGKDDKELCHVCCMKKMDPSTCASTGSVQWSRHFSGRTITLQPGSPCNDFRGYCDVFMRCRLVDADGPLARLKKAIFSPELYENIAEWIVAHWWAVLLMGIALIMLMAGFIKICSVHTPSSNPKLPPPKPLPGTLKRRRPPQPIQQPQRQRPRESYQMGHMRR
KLK7 zymogen act: proKLK7 (human) activation, primary screen; P49862; purified proKLK7, EDANS-DABCYL substrate fluorescence; 100% is mature enzyme control, 0% vehicle; activation, % at 7 µM; hit rate 0.9% among 370,000; AID 652039;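 active = activation above the mean of all tested compounds plus 3 SD, computed per campaign excluding outliers beyond control limits, cut at about 13% in these data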
ADAM17 inh: inhibits human ADAM17; recombinant ADAM17, EDANS/DABCYL FRET peptide cleavage; inhibition, % at 6.95 µM; hit rate 0.83% among 370,000;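 active = inhibition above the mean of compounds lying between control limits plus 3 SD, set per campaign, cut at about 8.5% in these data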;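 also: 0% = DMSO-only wells as the low control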
ADAM10 confirm: human ADAM10 inhibition, confirmation; shares compounds with ADAM10 inh; ADAM10 QFRET peptide cleavage, EDANS fluorescence; inhibition, % at 6.95 µM; hit rate 1% among 2,100;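 active = inhibition above about 20% chosen separately for each screening run, limit read from the data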;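 also: 0% = DMSO wells and 100% = marimastat wells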
ADAM17 counter: inhibits human ADAM17 in ADAM10 exosite counter-screen | shares compounds with ADAM10 inh | ADAM17 QFRET peptide cleavage, EDANS fluorescence | inhibition, % at 6.95 µM | hit rate 0.5% among 2,100 | AID 743214;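 active = mean triplicate inhibition above the solvent-only control wells' mean plus 3 SD, cut at about 12% in these data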;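 also: 0% = DMSO wells and 100% = marimastat wells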
ADAM10 ctr: inhibits human ADAM10 in ADAM17 exosite counter-screen; hit rate 47% among 2,900; recombinant ADAM10, EDANS/DABCYL FRET peptide cleavage, 3 h; shares compounds with ADAM17 inh; inhibition, % at 6.95 µM;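 active = mean inhibition over the triplicate runs exceeds the activity threshold set in the earlier primary screen, cut at about 20% in these data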;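 also: 0% = DMSO wells and 100% = marimastat wells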
ADAM17 confirm: confirmation of inhibitors of human ADAM17. AID 743257. inhibition, % at 6.95 µM. recombinant ADAM17, EDANS/DABCYL QFRET peptide cleavage. hit rate 65% among 2,900. shares compounds with ADAM17 inh;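 active = mean inhibition across replicates above the hit cutoff set in the primary screen, cut at about 8.5% in these data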;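 also: 0% = DMSO wells and 100% = marimastat wells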
* marks the source's active call; other numbers are inactive results; . = no result given. A selection: hits, their analogues and other compounds. The true share with any hit is near 2.2%.

SMILES | NPR1 activator | NPR2 activator | ADAM10 inh | KLK7 zymogen act | ADAM17 inh | ADAM10 confirm | ADAM17 counter | ADAM10 ctr | ADAM17 confirm
CCOc1cc2c3c(c1)C1(C(=O)N3C(C)(C)C=C2C)C(C#N)=C(N)Oc2cc(O)ccc21 (stereo not given) | 31.1 | -0.9 | 4.7 | 0.7 | 9.0* | . | . | 8.9 | 11.8*
COc1ccc(NC(=O)c2cccc(Oc3ccc([N+](=O)[O-])cc3Cl)c2)cc1 | 3.1 | 8.2 | 21.7* | 0.0 | 10.4* | 8.0 | 3.0 | 30.4* | 17.8*
CC(COc1cc(F)cc(F)c1)CN1CCC(C(O)(c2ccccc2)c2ccccc2)CC1 (stereo not given) | 1.5 | 2.3 | 3.0 | -0.1 | 5.3 | . | . | . | .
COc1cc2[nH]c(=S)n(CCCN3CCOCC3)c(=O)c2cc1OC | 3.9 | 1.7 | 9.7 | -0.1 | 1.3 | . | . | . | .
O=C(O)c1nn(CCOc2cccc(Br)c2)c(=O)c2ccccc12 | -2.4 | -9.2 | 21.2* | 0.5 | 11.0* | 1.3 | 0.2 | 9.3 | 5.9
O=C(COc1ccc(Br)cc1CO)Nc1ccccc1 | -9.9 | -1.7 | 2.0 | -0.8 | 2.3 | . | . | . | .
CC1CCCN(CCCNC(=O)c2nn(C)c3c2CSc2ccccc2-3)C1 (stereo not given) | -3.3 | -3.8 | 7.0 | 0.1 | -1.8 | . | . | . | .
COc1ccc(S(=O)(=O)N(C)C[C@@H]2OCCCC[C@H](C)Oc3ccc(NC(=O)Nc4ccc(C(F)(F)F)cc4)cc3C(=O)N([C@H](C)CO)C[C@H]2C)cc1 | 1.2 | 7.4 | 34.0* | 0.0 | 13.2* | 13.8 | 4.5 | 45.8* | 24.4*
O=C(OCc1cn(Cc2cccc(Cl)c2)nn1)N1CCCC1 | 2.6 | -0.3 | 0.3 | -0.2 | -3.1 | . | . | . | .
CCn1c(=O)n(CC(=O)N2CCOCC2)c(=O)c2ccccc21 | -1.6 | -7.1 | -22.4 | 0.0 | -6.2 | . | . | . | .
C[C@@H]1CCCCO[C@@H](CN(C)S(=O)(=O)c2ccccc2)[C@@H](C)CN([C@H](C)CO)C(=O)c2cc(NS(=O)(=O)c3ccc(F)cc3)ccc2O1 | 2.9 | 0.9 | 27.4* | 0.3 | 16.7* | 4.1 | 0.3 | 28.1* | 15.4*
O=C1/C(=C\c2ccc(O)c(O)c2)SC(=S)N1Cc1ccccc1 | 3.8 | -0.6 | 23.0* | 0.2 | 8.9* | 9.2 | 3.5 | 35.6* | 20.9*
Nc1ccc2c(c1)Cc1cc(N)c(Cl)cc1-2 | -5.6 | -4.4 | 27.2* | -0.5 | 12.1* | 9.0 | 5.3 | -4.8 | 4.3
COC(=O)[C@]12CCCCC=C1N(CCc1ccc(OC)c(OC)c1)C(=O)[C@H](CC(=O)NCc1ccc(OC)c(OC)c1)C2 | 0.6 | 3.4 | -2.7 | 1.0 | -3.2 | . | . | . | .
COC(=O)[C@]12C[C@H](CC(=O)NCc3cccc(C(F)(F)F)c3)C(=O)N(Cc3ccc4c(c3)OCO4)C1=C[C@H](C(C)(C)C)O[C@@H]2C | -0.2 | 2.7 | 19.1 | -0.6 | 12.8* | . | . | 54.3* | 19.1*
C#CCCN([C@H](C(=O)OC)C(C)C)S(=O)(=O)c1ccccc1Br | -2.9 | -4.5 | -4.9 | 0.0 | -3.3 | . | . | . | .
C[C@@H]1CN([C@H](C)CO)C(=O)c2cc(NC(=O)Nc3ccc(C(F)(F)F)cc3)ccc2O[C@H]1CN(C)S(=O)(=O)c1cccs1 | 0.2 | 7.2 | 28.8* | 0.1 | 13.0* | 3.8 | 1.5 | 48.8* | 32.8*
CN(C(=O)c1cccc(NC(=O)Cc2ccc(NC(=O)C3CCN(S(=O)(=O)c4cccc([N+](=O)[O-])c4)CC3)cc2)c1)C1CCC1 | -1.9 | 0.2 | 19.9* | 0.8 | 12.4* | -0.4 | 0.1 | 23.9* | 8.9*
CC(=O)N[C@@H]1C[C@@H]2O[C@H](CO)CC[C@@H]2O[C@@H]1CCc1ccc(C#CC2(O)CCCC2)cc1 | -0.5 | 4.0 | -1.4 | 0.1 | -0.7 | . | . | . | .
CCOc1ccc(CCNC(=O)c2cc3ccsc3n2C)cc1OCC | -2.3 | -6.0 | -7.3 | -0.5 | -5.9 | . | . | . | .
COc1ccc(-c2cc(NC=O)c3ncc(-c4cccc(OC)c4)n3c2)cc1 | 4.6 | 1.8 | -39.5 | -0.3 | -9.1 | . | . | . | .
O=C(c1ccc(Cl)c(Cl)c1)N1CCC(=O)N(C(COCc2ccc(Cl)cc2)Cc2ccccc2)CC1 (stereo not given) | -11.5 | -13.3 | 20.5* | -0.5 | 9.5* | 10.3 | 3.4 | 33.9* | 15.7*
CN(C)[C@@H]1CCN(c2cccc3c2S(=O)(=O)N(C2CC2)CCCO3)C1 | 2.5 | 3.6 | -9.6 | 0.1 | -8.1 | . | . | . | .
Cc1ccc(-c2nnc(SCC(=O)Nc3ccc(OCc4ccccc4)cc3)n2-c2ccc(Cl)cc2)cc1 | 0.3 | 6.8 | -1.6 | 0.5 | 1.7 | . | . | . | .
O=C(O)c1nn(CCOc2cccc(Cl)c2)c(=O)c2ccccc12 | 1.4 | -2.4 | 7.5 | 0.2 | 2.3 | . | . | . | .
Cc1ccc(-c2csc(N3CCC(NS(=O)(=O)c4ccc5c(c4)OCCO5)CC3)n2)cc1 | 1.1 | -4.2 | 23.7* | -0.9 | 13.0* | 9.7 | 2.9 | 20.1* | 15.2*
Cc1cc(N/N=C/c2c(O)ccc3ccccc23)nc(-c2ccccc2O)n1 | 3.7 | -4.4 | 7.6 | -5.7 | 9.2* | . | . | -69.2 | -9.4
C=CCC[C@H](Cc1ccc(F)cc1)C(=O)OC[C@H](Cc1c[nH]c2ccccc12)NC(=O)[C@H](CC=C)CC(=O)NCCO | -0.9 | -5.9 | 24.5* | -0.1 | 9.4* | 3.7 | 0.6 | 43.3* | 22.5*
CCC[C@H]1[C@@H](OC(=O)NC2CCCCC2)CC[C@@]23CCCN2C(=O)CCC[C@@H]13 | -16.9 | -18.0 | 0.7 | . | 0.3 | . | . | . | .
c1ccc(-c2nc(NCc3ccco3)c3oc4ccccc4c3n2)cc1 | 8.1 | -3.6 | 3.8 | 0.4 | 9.0* | . | . | 29.3* | 19.2*
